Compound activity (PubChem BioAssay)
Rows were chosen to be rich in hits. Some 19% of all compounds tested hit in one or more screens of this group.
HT1080 IDH1KD tx – kills HT-1080 cells with IDH1 knockdown | HT-1080 IDH1 knockdown viability, ATP luminescence, 48 h | Potency, µM (series often up to 46.1 µM), without a hit: at the highest dose activity, negative = toxicity, actives largely listed as cytotoxic | 360,000 compounds, 2% hits;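 also: 0% = DMSO wells and -100% = cell-free medium wells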
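Knockdown cells (IDH1KD HT-1080) received compounds 2 h after plating at 750 cells/well and were kept 48 h at 37 °C in 5% FBS RPMI. A CellTiter-Glo luminescence read gave % activity for curve fitting.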
KB-V1 MDR tox – KB-V1 MDR subline cytotoxicity | KB-V1 MDR cells viability, CellTiter-Glo, 72 h | Potency, µM (top dose mostly 46.1 µM), actives largely listed as cytotoxic | 400,000 compounds, 3.4% hits | AID 1347076; also: nearly all actives have a fitted effect of over 60% in size
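KB-V1 cells (P-gp-expressing MDR subline of KB-3-1) in phenol-red-free DMEM with 10% FBS were exposed to library compounds over a concentration series for 72 h at 37 degrees C. Viability read by CellTiter-Glo luminescence; concentration-effect curves fitted after normalization.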
KB-3-1 cytotox – kills parental KB-3-1 adenocarcinoma cells | Potency, µM (series often up to 46.1 µM), hits mostly cytotoxic | 400,000 compounds, 1.4% hits | KB-3-1 viability, CellTiter-Glo ATP luminescence, 72 h | AID 1347075; also: nearly all actives have a fitted effect of over 60% in size
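Parental KB-3-1 viability, qHTS format: 72 h compound exposure, 37 °C; CellTiter-Glo; media-only wells and DMSO plates as controls; concentration-effect fits on corrected data.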
TDP1 cell CPT – DT40-hTDP1 cell growth loss with CPT; chicken DT40 Tdp1-/-;hTDP1 cells + 20 nM CPT, ATP luminescence, 48 h; AID 686979; Potency, µM (titrated, usually from 46.2 µM), without a hit: top-dose activity change, negative = growth inhibition, hits mostly inhibitors; 420,000 compounds, 12% hits; also: nearly all actives have a fitted effect of over 55% in size
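Cell growth measured by CellTiter-Glo luminescence after a minimum 48 h, 37 C compound exposure with 20 nM CPT in Tdp1-knockout DT40 cells stably expressing hTDP1, seeded 400/well; qHTS titration format.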
HT1080-NT tox – kills 2HG-producing HT-1080-NT fibrosarcoma cells; HT-1080-NT fibrosarcoma viability, CellTiter-Glo ATP luminescence, 48 h; Potency, µM (series often up to 46.1 µM), for the others: top-dose activity, negative = less viability, hits mostly cytotoxic; 360,000 compounds, 1.6% hits;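 also: NT is the 2HG producing partner of a matched IDH1 knockdown line; 0% = DMSO-treated cells and -100% = media-only wells without cells; nearly all actives have a fitted effect of over 55% in size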
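Luminescent CellTiter-Glo readout after 48 hours of compound exposure at 37 degrees C defined viability of HT-1080-NT cells. Activity was normalized to DMSO wells and cell-free media wells; concentration-response curves were fitted and assigned curve classes.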
TDP1 cell noCPT – qHTS for Inhibitors of human tyrosyl-DNA phosphodiesterase 1 (TDP1): qHTS in cells in absence of CPT. DT40 Tdp1-/- hTDP1 cells, no CPT, ATP luminescence, 48 h. Potency, µM (top dose mostly 46.2 µM), inactives show at the highest dose activity change, negative = growth inhibition, most hits filed as inhibitors. 420,000 compounds, 15% hits. AID 686978, 2013; also: nearly all actives have a fitted effect of over 55% in size
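Chicken DT40 Tdp1-/- cells stably complemented with human TDP1 were seeded at 400 cells/well with DMSO in place of 20 nM camptothecin. After compound pinning, cells grew at least 48 hr at 37 °C; viability read by CellTiter-Glo luminescence.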
* = called active by the depositor; i = inactive; ? = inconclusive; · = not tested or not shown; [ ] = remark or other dose. Calls follow the shape of the dose curve; as a rule, active = well fitted curve in the direction sought with a large enough effect; inconclusive = small, poorly fitted or top-dose-only effect, or another doubt; inactive = no such curve, though single readings can be large; an effect the other way counts as inactive or inconclusive. Unless noted, % is scaled to controls: 0 for no effect and ±100 for the full control effect; potency is read from the fitted curve at half-maximal effect.

SMILES	HT1080 IDH1KD tx	KB-V1 MDR tox	KB-3-1 cytotox	TDP1 cell CPT	HT1080-NT tox	TDP1 cell noCPT
O=C(COC(=O)C1CCC1)Nc1cc(S(=O)(=O)N2CCCCC2)ccc1Cl	-2.5%	i	i	-2.6%	-1.8%	-13.3%
COc1ccc(-c2cc(-c3ccccc3)c(C#N)c(SCC(=O)Nc3ncc(C)s3)n2)cc1	-0.4%	?	i	-20.0%	-10.0%	?
CC(=O)Nc1cc(C(=O)N2CCCC2)ccc1Sc1ccc(C)cc1	-1.8%	i	i	?	-0.8%	?
CCCCCC(=O)Nc1ccc2ccccc2c1	-1.9%	i	i	-5.5%	-3.6%	-1.2%
CN1CCN(C2=Cc3ccccc3Sc3cc(F)c(F)cc32)CC1	?	i	?	?	?	?
C=CCn1c(-c2cccnc2Cl)nc2ccccc21	2.7%	i	i	1.3%	3.7%	4.9%
CN(C)c1ncnc2c1NC1=C(S2)C(=NCCCC(=O)O)CC(C)(C)C1	5.9%	i	i	20.6µM*	4.5%	?
Cc1cc(C)n(C(C)CC(=O)NCc2ccccc2C)n1 (stereo not given)	·	i	i	-14.8%	·	-11.4%
C(=C\c1ccccc1)/CN1CCN(C(CCc2ccccc2)c2nnnn2C2CCCC2)CC1 (stereo not given)	?	i	?	18.4µM*	?	?
N#CC1CC(c2ccccc2)Nc2cc(Cl)ccc2N1 (stereo not given)	?	i	?	16.4µM*	?	10.3µM*
COc1cc([N+](=O)[O-])ccc1NC(=O)c1cccc(NC(=O)C(C)C)c1	-6.4%	?	i	?	-0.1%	29.1µM*
COc1cc2c(cc1NC(=S)NC(=O)c1c(OC)cccc1OC)oc1ccccc12	4.6%	i	i	?	14.6%	?
c1ccc(CNCCNCc2ccccc2)cc1	·	·	·	-3.2%	·	-28.7%
CC1CCN(c2ccccc2NC(=O)c2cc([N+](=O)[O-])ccc2N2CCOCC2)CC1	-1.5%	·	·	?	1.5%	16.4µM*
O=C(NCC1CCC2(CCN(Cc3c[nH]c4ccccc34)CC2)O1)C1CCOCC1 (stereo not given)	·	·	·	-7.9%[9.04 µM]	·	-10.6%
O=C(NNC(=O)C(c1ccccc1)c1ccccc1)c1cccs1	5.3%	i	i	-16.1%	8.2%	-12.2%
O=C(NNS(=O)(=O)c1ccccc1[N+](=O)[O-])c1ccc(O)cc1	5.6%	i	i	3.1%	19.4%	2.9%
c1ccc(Cc2nn3c(COc4ccccc4)nnc3s2)cc1	-16.9%	i	i	?	-17.2%	18.4µM*
CN1CCN(c2nc(Nc3ccc(F)cc3)nc(Nc3ccc(F)cc3)n2)CC1	?	i	i	20.6µM*	?	?
Cc1cccc(C)c1NC(=O)CSc1nnc(C)n1CC1CCCO1 (stereo not given)	0.0%	i	i	?	15.5%	?
Cc1csc(Nc2ccccc2)[n+]1-c1ccccc1	-7.1%	?	i	-20.0%	0.7%	?
O=C(c1cccc(-c2nnc(-c3ccccc3)o2)c1)N1CCCCCC1	-1.5%	i	i	?	4.9%	14.1µM*
c1ccc(Cn2c(NCc3ccncc3)nc3ccccc32)cc1	-4.1%	?	i	-18.1%	-2.1%	-17.5%
COc1cc2c(cc1NC(=O)C(C)Oc1ccccc1)oc1ccccc12 (stereo not given)	·	i	i	14.6µM*	·	?
CNc1cc(N2CCCC2)ccc1[N+](=O)[O-]	4.7%	i	i	-1.5%	7.8%	17.5%
SMILES	HT1080 IDH1KD tx	KB-V1 MDR tox	KB-3-1 cytotox	TDP1 cell CPT	HT1080-NT tox	TDP1 cell noCPT
COc1cccc2c(=O)c(SC(F)(F)C(F)C(F)(F)F)c(C)[nH]c12 (stereo not given)	20.6µM*	i	?	?	?	18.4µM*
CCN(CC)c1ccc(CNCCCSc2nnnn2C)cc1	·	i	i	?	·	?
CC(=O)Nc1ccc(-c2ccnc3c2CC(C)(C(=O)NCc2ccc(N4CCN(C)CC4)cc2)O3)cc1 (stereo not given)	-4.9%	i	i	-20.5%	-26.3%	?
Cc1ccsc1CN(C(=O)c1ccc(OCC(C)C)cc1)C1CCS(=O)(=O)C1 (stereo not given)	·	·	·	?	·	14.6µM*
CC(Oc1cccc(Br)c1)C(=O)NNC(=O)c1ccccn1 (stereo not given)	?	?	?	2.91µM*	?	2.31µM*
O=C(Nc1cccc(C(F)(F)F)c1)c1cc2c(=O)c3ccccc3oc2nc1C(F)(F)F	2.3%	20.6µM*	i	?	-3.8%	29.1µM*
CC[C@H](C)[C@@H](NC(=O)O[C@@H]1C(=O)c2cc(OC)ccc2O[C@H]1c1ccc(OC)c(Br)c1)C(=O)OC	-1.0%	i	i	?	0.0%	18.4µM*
COc1ccc(CNC(=O)CSc2ncc3c(n2)-c2ccc(Cl)cc2N(Cc2ccc(F)cc2)S3(=O)=O)cc1OC	·	i	i	11.6µM*	·	11.6µM*
Cc1ccc(-c2noc(-c3ccoc3C)n2)cc1	3.4%	i	i	-23.1%	0.6%	?
O=S(=O)(NC1CCCC1)c1ccc(S(=O)(=O)N2CCc3ccccc32)cc1	?	?	?	16.4µM*	?	16.4µM*
Cc1c(NC(=S)NC(=O)c2ccc(-c3ccc(Cl)cc3)o2)cccc1C(=O)O	-6.3%	i	i	3.4%	-24.7%	4.8%
CC(C)(CNC(=O)c1ccc([N+](=O)[O-])c(Cl)c1)CNC(=O)c1ccc([N+](=O)[O-])c(Cl)c1	?	?	?	18.4µM*	20.6µM*	20.6µM*
CS(=O)(=O)c1ccccc1-c1nc(-c2cc(C(F)(F)F)cc(C(F)(F)F)c2)no1	2.7%	i	i	?	4.0%	-4.1%
Cc1ccc2c(c1)C1CC(C)(O2)N(c2cccc(C(=O)NC3CCN(Cc4ccccc4)CC3)c2)C(=O)N1 (stereo not given)	?	?	i	?	?	?
COc1cc(C2SCC(=O)N2c2nnc(C34CC5CC(CC(C5)C3)C4)s2)cc(OC)c1OC (stereo not given)	4.2%	?	i	18.4µM*	2.5%	?
